The results in this text go back to paper PMC7862700, “An all-to-all approach to the identification of sequence-specific readers for epigenetic DNA modifications on cytosine”.

Sequence of ETV6 (P41212 whole entry, the tested form may be a part): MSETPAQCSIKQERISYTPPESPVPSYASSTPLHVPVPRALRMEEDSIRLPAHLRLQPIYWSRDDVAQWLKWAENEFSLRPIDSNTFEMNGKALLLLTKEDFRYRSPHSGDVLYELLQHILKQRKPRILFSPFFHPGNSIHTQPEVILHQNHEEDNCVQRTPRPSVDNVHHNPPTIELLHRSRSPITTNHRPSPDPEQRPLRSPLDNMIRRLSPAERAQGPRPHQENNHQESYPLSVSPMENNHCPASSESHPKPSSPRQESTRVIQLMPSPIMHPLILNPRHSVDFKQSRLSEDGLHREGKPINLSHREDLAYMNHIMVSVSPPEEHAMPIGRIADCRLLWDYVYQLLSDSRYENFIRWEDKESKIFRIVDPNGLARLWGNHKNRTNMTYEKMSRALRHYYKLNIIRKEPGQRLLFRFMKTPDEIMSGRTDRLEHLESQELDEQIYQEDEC

In this test the target is ETV6 (Homo sapiens, UniProt P41212 1-452). The experiment in a line: DAPPL (digital affinity profiling via proximity ligation, sequencing); 10 mM Tris-HCl pH 7.5, 50 mM NaCl, 1 mM DTT, 4% glycerol, room temperature, 30 min; GST-TFs on glutathione beads, 16-mer random dsDNA library, 0.1% formaldehyde crosslink after washing; high values mean tight binding. Particulars: protein: recombinant; tags: N-terminal GST; dsDNA, one strand shown. The procedure, abridged:
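Yeast served to express human transcription factors as GST fusions, which were then captured on glutathione beads and labelled with DNA barcodes. Pooled with a tag-only sample, they were incubated with 200 nmole of a 16-mer random double-stranded DNA library for 30 min at room temperature in Tris/NaCl/DTT/glycerol buffer, washed, crosslinked with 0.1% formaldehyde, ligated by proximity, amplified by PCR and sequenced. Dividing each hexamer's read frequency for a factor by its frequency for the tag-only sample gives the binding signal.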
Take TTGGCT: the binding signal is 1.13 fold enrichment (6-mer frequency, TF over GST control).
Under GCCCCC stands 1.05 fold enrichment (6-mer frequency, TF over GST control).
The value for GCGTTT was 1.04 fold enrichment (6-mer frequency, TF over GST control).
The value for TAGTCT was 1.02 fold enrichment (6-mer frequency, TF over GST control).
Consider ACCGAA, for which the binding signal is 1 fold enrichment (6-mer frequency, TF over GST control).
Under GTATGG stands 1.01 fold enrichment (6-mer frequency, TF over GST control); under AGCTGC, 1.11 fold enrichment (6-mer frequency, TF over GST control).
Under AACCCA stands 1.09 fold enrichment (6-mer frequency, TF over GST control); under ACTCGC, 1.25 fold enrichment (6-mer frequency, TF over GST control); under AAGCAA, 1.02 fold enrichment (6-mer frequency, TF over GST control).
The value for TGCGCG was 1.14 fold enrichment (6-mer frequency, TF over GST control); that for GAAAAA was 1.17 fold enrichment (6-mer frequency, TF over GST control).
Consider CGATCA, for which the binding signal was 1.05 fold enrichment (6-mer frequency, TF over GST control).
As to GCGCCT, the binding signal is 1.12 fold enrichment (6-mer frequency, TF over GST control).
ATCATT: the binding signal is 1.06 fold enrichment (6-mer frequency, TF over GST control).
The value for AGATAA was 1.06 fold enrichment (6-mer frequency, TF over GST control).
Under AACGCC stands 1.19 fold enrichment (6-mer frequency, TF over GST control).
For ATCGTT, the binding signal is 1.06 fold enrichment (6-mer frequency, TF over GST control).
CATGGG: the binding signal was 1.01 fold enrichment (6-mer frequency, TF over GST control).
The value for TAGTAA was 1.07 fold enrichment (6-mer frequency, TF over GST control); that for AAGCCC was 1.03 fold enrichment (6-mer frequency, TF over GST control).
In the case of AGCCCC, the binding signal is 1.12 fold enrichment (6-mer frequency, TF over GST control).
For the sequence GTCCAC, the binding signal is 1.03 fold enrichment (6-mer frequency, TF over GST control).
Under CACCAA stands 1.07 fold enrichment (6-mer frequency, TF over GST control).
Under GCACTG stands 1.09 fold enrichment (6-mer frequency, TF over GST control); under CTGGCC, 1.23 fold enrichment (6-mer frequency, TF over GST control); under GCCGAT, 1.2 fold enrichment (6-mer frequency, TF over GST control).
The value for CTACAG was 1.03 fold enrichment (6-mer frequency, TF over GST control).
Take CTATAG: the binding signal was 1.04 fold enrichment (6-mer frequency, TF over GST control).
Take GAATCT: the binding signal was 1.06 fold enrichment (6-mer frequency, TF over GST control).
In the case of TCTGGG, the binding signal is 1.14 fold enrichment (6-mer frequency, TF over GST control).
Under TCTAGG stands 1.02 fold enrichment (6-mer frequency, TF over GST control).
